From PubChem BioAssay (Tox21)
Where “and” joins values, the source holds several entries; their conditions need not be identical. Equal values may be shown once. Results filed as inconclusive are left out. Unmarked numbers belong to inactive results. Calls of active or inactive are those of the source. Calls come from the whole dose curve; as a rule, active = well fitted cell-killing curve with a large enough effect in the repeat runs; inconclusive = weak or mixed curves, or effect the other way; inactive = flat fitted curve, though single readings scatter.

assay: qHTS RealTime-Glo MT Cell Viability Assay in HEK293 cells - 32 hour (AID 1224868); conditions: RealTime-Glo luminescence; series mostly up to 76.8 µM; activity change, negative = cytotoxic: at the top concentration; note: nearly all actives have a fitted effect of over 50% in size; for activity change, negative = cytotoxic: top concentration of the series differs between compounds
Source text: National Center for Advancing Translational Sciences [NCATS]
NIH Chemical Genomics Center [NCGC]
U.S. Environmental Protection Agency [EPA]
National Institutes of Environmental Health Sciences [NIEHS]
National Toxicology Program [NTP]
U.S. Food and Drug Administration [FDA]
Measure of cell viability is critical in the cell-base assay. Analysis of cell viability is necessary for the characterization of cell responses to cytotoxic drugs and environmental stress. A RealTime-Glo MT Cell Viability Assay to monitor cell viability in real time of continues cell culture during 40 hours of compound treatment was used to screen Tox21 10K library compounds in Hek293 cells. The RealTime-Glo MT Cell Viability Assay is a nonlytic, homogeneous, bioluminescent method to measure cell viability in real time using a simple, plate-based method. The assay involves adding NanoLuc luciferase and a cell-permeant prosubstrate to cells in culture. Viable cells reduce the proprietary prosubstrate to generate a substrate for NanoLuc luciferase. This substrate diffuses from cells into the surrounding culture medium, where it is rapidly used by the NanoLuc Enzyme to produce a luminescent signal. The signal correlates with the number of viable cells, making the assay well suited for cytotoxicity studies.
Tox21 Assay Protocol Summary:
The mixture of Hek293 cell suspension and reagents were dispensed at 600cells/6 ul/well in 1536-well tissue culture treated black solid bottom plates using a Multidrop dispenser. After the assay plates were incubated at a 37 C/5% CO2 incubator for 5 hours, 23 nL of compounds dissolved in DMSO, positive and negative controls was transferred to the assay plate by a pintool work station. The plates were incubated at 37 C for 40 hours. The luminescence intensity were measured at 0h, 8h, 16h, 24h, 32h and 40h time points using ViewLux plate reader during compound treatment.
% is set by controls: 0 for no effect and ±100 for the full control effect; potency is the fitted concentration of half-maximal effect.

Compound | activity change, negative = cytotoxic | Potency
C=C/C=C/C=C/CCCCC | 0.818% [at 15.8 µM] | –
O[C@@H](c1cc(C(F)(F)F)nc2c(C(F)(F)F)cccc12)[C@H]1CCCCN1 | – | 8.49 µM (active)
C[C@@H]1CC[C@H]2C(C)(C)[C@H]3C[C@@]12CC[C@@]3(C)O | -19.2% | –
Nc1ccc2cc3ccc(N)cc3nc2c1 | – | 871 nM (active) and 2.13 µM (active)
COc1cc(C(=O)NS(=O)(=O)c2ccccc2C)ccc1Cc1cn(C)c2ccc(NC(=O)OC3CCCC3)cc12 | 4.41% [at 35.3 µM] | –
CCc1c(C(=O)O)c(=O)cnn1-c1ccc(Cl)cc1 | 14.2% | –
CCCCCCCOC(=O)c1ccccc1C(=O)OCCCCCCC | -22.8% | –
CC(C)c1ccccc1N | -0.443% | –
COc1cccc(OC)c1O | 14.9% | –
CCC(C)(C)c1cc(O)c(C(C)(C)CC)cc1O | – | 30.9 µM (active)
CCCCCCCC/C=C\CCCCCCCC(=O)NCc1ccc(O)c(OC)c1 | – | 2.68 µM (active)
Cc1cc(=O)[nH]c(=O)[nH]1 | 0.794% | –
CCCCCCOc1ccc(O)cc1 | – | 0.0692 µM (active)
Cc1c(-c2ccc(O)cc2)n(Cc2ccc(OCCN3CCCCCC3)cc2)c2ccc(O)cc12 | – | 3.01 µM (active)
CCC(C)C(=O)OC (stereo not given) | 7.82% | –
CC(C)(C)c1n[nH]c(=O)n(N)c1=O | -4.27% | –
C[C@@]12C(=O)OC(=O)[C@]1(C)C1CCC2O1 | – | 6.01 µM (active)
CCCCCCCCCC(=O)N(C)C | 2% | –
O=C(Nc1ccc(Cl)cc1)Nc1ccc(Cl)c(C(F)(F)F)c1 | – | 4.77 µM (active)
Cc1cccc(C)c1NC(=O)CN1CCN(CCCC(c2ccc(F)cc2)c2ccc(F)cc2)CC1 | – | 9.52 µM (active)

Compound | activity change, negative = cytotoxic | Potency
C/C=C/c1ccc(OC)c(OC)c1 | -18% | –
C[Si](C)(C)Cl | 8.66% | –
O=S(=O)(O)CCCN1CCOCC1 | 14.4% | –
O=Cc1ccc(F)cc1 | -1.71% | –
Clc1cccnc1 | -5.33% | –
Cc1c(C(=O)O)cccc1[N+](=O)[O-] | 1.45% | –
CCCCCCCCCCCCCCNCCO | – | 13.4 µM (active)
NC(=O)C(=O)N/N=C/c1ccc([N+](=O)[O-])o1 | 14.9% [at 35.3 µM] | –
Cc1cnccn1 | 12.6% | –
COc1nccnc1CC(C)C | 10.5% | –
CCCCCCCCCCCCCCCC | 8.74% | –
CCN=C1C=CC(=C(c2ccc(N(CC)CC)cc2)c2ccc(N(CC)CC)cc2)c2ccccc21 | – | 6.88 µM (active)
CCCCCCS | 6.96% | –
NC1(c2ccc(-c3nc4ccn5c(=O)[nH]nc5c4cc3-c3ccccc3)cc2)CCC1 | – | 1.9 µM (active)
CCCC(C)CCC(C)=O (stereo not given) | -3.8% | –
Cc1ccc(-n2[nH]c(C)c(N=Nc3cccc(-c4cccc(C(=O)O)c4)c3O)c2=O)cc1C | – | 23.9 µM (active)
C[C@H]1O[C@@H](O[C@H]2[C@@H](O)C[C@H](O[C@H]3[C@@H](O)C[C@H](O[C@H]4CC[C@@]5(C)[C@H](CC[C@@H]6[C@@H]5C[C@@H](O)[C@]5(C)[C@@H](C7=CC(=O)OC7)CC[C@]65O)C4)O[C@@H]3C)O[C@@H]2C)C[C@H](O)[C@@H]1O | – | 61.7 nM (active) and 54.3 nM (active)
O=C1Nc2ccc(Cl)cc2[C@@](C#CC2CC2)(C(F)(F)F)O1 | – | 23.9 µM (active)
Cc1cccc(Br)c1 | -1.05% | –
NCCCCCCNCCCCCCN | -4.14% | –
